# Marburg entry inh: Marburg virus entry inhibition; 300,000 tested, 1.8% active; AID 540276; Marburg virus pseudotyped entry inhibition, cell reporter; Potency, µM (highest dose often 37.8 µM), for the others: top-dose activity change, negative = inhibition, usual class: inhibitors; calls by dose curve; tested in HEK293 cells; further: potency means the concentration at half of the fitted maximal effect
# HCMV inh: human cytomegalovirus inhibition | HFF cells, HCMV-luciferase reporter, 72 h; stronger effect = lower value | activity change, negative = inhibition, % at 57.5 µM | 410,000 tested, 4.5% active; in the data active means activity change below about -60%; inconclusive means no clear call, values can overlap the other calls; inactive means above about -39%
#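 Luciferase read-out from HCMV-luciferase-infected HFFs (MOI 1 PFU/cell) 72 h post infection at 37C; compounds added after 16 h cell attachment; activity normalized between buffer-only basal and Salinomycin (10uM) inhibitor controls.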
# HCV inh: inhibitors of hepatitis C virus infection; Potency, µM (titrated, usually from 41.8 µM), for the others: at the top dose activity change, negative = inhibition, actives largely listed as inhibitors; 340,000 tested, 3.4% active; Huh7.5.1 HCVcc-Cre infection, luciferase reporter, 44 h; further: potency means the concentration at half of the fitted maximal effect
#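 Seed cells (1,000/well) for 4 h; treat with compound and infect with HCVcc-Cre, moi about 0.5. Incubate 44 h, then detect luciferase activity.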
# Pf growth 48h: P. falciparum growth inhibition at 48 hours (one generation); P. falciparum luciferase growth in erythrocytes, 48 h; Potency, µM (doses to about 28.7 µM), inactives show at the highest dose activity change, negative = inhibition, actives largely listed as inhibitors; 310,000 tested, 5.9% active; AID 504832; further: potency means the concentration at half of the fitted maximal effect
#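 Growth was read as firefly luciferase luminescence after a 48 h, 37 C, 5% CO2 exposure of compounds to reporter-bearing P. falciparum cultures (0.1% parasitemia, 2% hematocrit final) in Albumax-supplemented RPMI 1640.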
# Lassa entry inh: inhibitors of Lassa virus binding or cell entry; Lassa virus pseudotype entry inhibition, cell reporter; Potency, µM (top dose mostly 37.9 µM), inactives show at the highest dose activity change, negative = inhibition, actives largely listed as inhibitors; 300,000 tested, 1.2% active; calls by dose curve; tested in HEK293 cells; further: potency means the concentration at half of the fitted maximal effect; nearly all actives have a fitted effect of over 50% in size
# Pf growth 96h: P. falciparum growth inhibition at 96 hours; AID 504834; 320,000 tested, 6.9% active; Potency, µM (highest dose often 28.7 µM), for the others: at the highest dose activity change, negative = inhibition, usual class: inhibitors; P. falciparum luciferase reporter growth, 96 h; further: potency means the concentration at half of the fitted maximal effect
#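 Erythrocytes infected with luciferase-expressing P. falciparum were dispensed at 2% hematocrit and 0.05% parasitemia (final), then incubated with compounds 96 hours at 37 C in 5% CO2. Luminescence after detection reagent addition reported growth.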
# Starred values were filed as active, the others as inactive; u = inconclusive; x = no result given; ! = a repeat was not active; [ ] = another dose, or the depositor's remark. Most compounds without a hit are left out; they make up all but 14% or so of the library. Unless noted, the call rests on the fitted dose curve; in most records, active means well fitted inhibition curve with a large enough effect; inconclusive means small, poorly fitted or top-dose-only effect, or another doubt; inactive means no such curve, though single readings can be large or run the other way. On the % scale 0 is the no-effect control and ±100 the full control effect.
SMILES,Marburg entry inh,HCMV inh,HCV inh,Pf growth 48h,Lassa entry inh,Pf growth 96h
Cc1nc(N2CCCCC2)c2c(C)c(C(=O)Nc3ccc4c(c3)OCCO4)sc2n1,x,-61*,u,u,x,-6%
COc1ccc(CCNC(=O)c2ccc(Cl)c(S(=O)(=O)N(C)c3ccccc3)c2)cc1,u,-68*,3.5µM*,u,u,10µM*
COCCCNC(=O)c1ccc2sc([C@@H]3O[C@H](CO)[C@H](O)[C@H](O)[C@H]3O)nc2c1,x,-8,x,x,x,x
CC(C)[C@@]1(NC(=O)[C@H]2CC3c4cccc5[nH]cc(c45)C[C@H]3N(C)C2)O[C@@]2(O)C3CCCN3C(=O)[C@@H](Cc3ccccc3)N2C1=O (stereo not given in full),x,x,x,1.5µM*,x,8.5µM*
CCOC(=O)CSc1nc2cc(C(=O)NCc3ccco3)ccc2c(=O)n1C1CCCCC1,2%,47,-4%,5.9µM*,-8%,-2%
COc1cc(/C=C/C(=O)Nc2cc(C(F)(F)F)ccc2Cl)cc(OC)c1OC,u,-18,u,10µM*,u,2.6µM*
Cc1cc(C)cc(C(=O)Nc2cccc(NC(=O)c3ccco3)c2)c1,-19%,-73*,x,u,0%,-21%
Cc1ccc(OCC(=O)c2cc(C)c(C)cc2C)c([N+](=O)[O-])n1,-1%,67,-15%,x,-5%,-6%
CCCCc1nc(Cl)c(C#N)c2c1CCCC2,-9%,u,-30%,8%,11%,27%
CCCCCc1c(-c2ccccc2OC)ncn1CCc1ccccc1OC,x,-83*,x,x,x,x
NS(=O)(=O)c1ccc(CCNC(=O)CSc2nc3ccsc3c(=O)n2CC(=O)O)cc1,18%,-29,23%,-11%,5%,1.2µM*
Cc1ccc(-n2ncc3c(N4CCN(CCO)CC4)ncnc32)cc1Cl,x,29,x,x,-2%[46.1 µM],x
CC(=O)N1CN(C2CC(C)(C)NC(C)(C)C2)Cc2c1sc1c2CCCC1,u,-63*,u,12µM*,u,12µM*
Nc1nc(-c2ccc(Cl)cc2)c(N=Nc2ccc(S(=O)(=O)N3CCOCC3)cc2)s1,u,-28,11µM*,-5%,4%,u
Cc1cc(O)c(C(C)C)cc1N=Nc1ccccc1C(=O)O,-8%[46.1 µM],-21,-14%,-29%,11%,u
COc1cc(C2C(=O)N(C3CCCCC3)CC(=O)N2C2CCCCC2)ccc1OC(C)C (stereo not given),x,-16,x,x,-13%[46.1 µM],x
COc1ccc(C(C(=O)NC(C)(C)C)n2c(-c3ccc(=O)[nH]c3)nc3ccccc32)cc1 (stereo not given),x,-86*,x,x,x,x
CCN(CC)CCn1c2c(c(SCC(=O)Nc3ccc(C)c(F)c3)nc1=O)CCC2,16%,-99*,-29%[8.37 µM],22%,-19%,53%
O=c1[nH]c(SCCOc2cccc3ccccc23)nc2ccccc12,2.8µM*,u,5%,-10%,u,2.1µM*
CCCCN(CC)C(=O)c1nn(-c2ccc(OC)cc2)c(=O)c2c1c1ccccc1n2C,-28%[46.1 µM],-29,x,x,-12%[46.1 µM],x
Oc1cc2c(cc1O)C(c1ccccc1)CNCC2 (stereo not given),16µM*!,-31,-23%,x,u,x
CCCCc1nn2c(=O)cc(COC(=O)c3ccccc3C)nc2s1,x,13,x,x,u,x
CCc1nn(CC(=O)Nc2ccc(C)cc2C)c(=O)c2cc3sccc3n12,7%[46.1 µM],-5,x,x,x,x
COCCn1c(-c2cccs2)csc1=Nc1cccnc1,4%[46.1 µM],-25,-27%,-4%,4%[46.1 µM],u
CCN1CCN(c2ccc(S(=O)(=O)N3CCCCC3)cc2NC(=O)c2ccc(C)c(C)c2)CC1,x,-22,u,x,x,x
SMILES,Marburg entry inh,HCMV inh,HCV inh,Pf growth 48h,Lassa entry inh,Pf growth 96h
CCCCC(=O)NC(c1ccco1)c1cc(Cl)c2cccnc2c1O (stereo not given),u,-96*,8.9µM*,u,u,29%
O=C(c1ccccc1)c1ccc(OCC(O)CNC2CCCc3ccccc32)cc1 (stereo not given),u,-2,u,u,-14%,10µM*
COc1ccccc1NC(=O)CCn1nc(-c2ccccc2OC)c2c(C)cc(C)nc21,0%[46.1 µM],-21,x,x,u,x
CC1CC(C)CN(C(=O)c2ccc(S(=O)(=O)N3CC(C)CC(C)C3)cc2)C1 (stereo not given),u,-65*,-16%,-24%,u,-16%
O=[N+]([O-])c1cc(-c2ccc([As](=O)(O)O)cc2)ccc1[As](=O)(O)O,x,x,x,8%,x,u
O=C(CC1SC(N2CCCC2)=NC1=O)Nc1ccc(C(=O)NCc2ccccc2F)cc1 (stereo not given),x,55,x,x,x,x
O=C(C[n+]1ccccc1)c1ccc(-c2ccccc2)cc1,-29%[46.1 µM],2,5%,30%,22%,10%

# High-throughput results (PubChem BioAssay)
